Laboratory results taken from PMC5540273 (PLoS ONE, 2017).

System: WNK3
Settings: concentration: 1 μM, replicates: in singlicate; n = 1
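Note: KINOMEscan kinase panel screen.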

Row | Compound | %Inh [%]
1 | CCc1ccc(-c2ccc3c(c2)-c2c(cnn2C)S(=O)(=O)N3C)cc1 | 0
2 | c1ccc(-c2n[nH]cc2Nc2ccnc3ccccc23)nc1 [GW694077] | 15
3 | c1ccc(Oc2ccc(Nc3ccnc4cc(-c5ccc(CNCCN6CCOCC6)o5)ccc34)cc2)nc1 [GW567145] | 43
4 | Cn1cc(-c2[nH]c3cc(NC(=O)[C@H](N)C4CCCCC4)cc4c3c2C=NNC4=O)cn1 | 0
5 | FC(F)(F)c1ccc(/C=C/c2cncnc2Nc2ccc3[nH]c(Cc4ccccc4)nc3c2)cc1 [GW709199] | 0
6 | COc1cc2c(cc1OCCN1CCNCC1)ncc1c3ccc(C#N)cc3[nH]c21 | 7
7 | CC(=O)N1CCN(c2ccc(Nc3nccc(-c4sc(C(C)C)nc4-c4cccc(NS(=O)(=O)c5cccc(Cl)c5)c4)n3)cn2)CC1 [GSK1660437] | 0
8 | Cc1ccc(F)c(C(=O)Nc2cccc(-c3nn4ccccc4c3-c3ccnc(Nc4cccc(F)c4)n3)c2)c1F [GSK361061] | 3
9 | Cc1cccc(NC(=O)Nc2ccc(Oc3ncnc4ccn(C)c34)cc2)c1 | 0
10 | COc1cc(Nc2nccc(N3CCC(NC(=O)Nc4cccc(C(C)=O)c4)C3)n2)cc(OC)c1OC (stereo not drawn) [GSK1379753] | 59
11 | C[C@@H](Oc1cc(-n2cnc3cc(-c4ccnc(NCCS(C)(=O)=O)c4)ccc32)sc1C(N)=O)c1ccccc1Cl [GSK907232] | 88
12 | COC(=O)Nc1nc2cc(Oc3ccc(NC(=O)Nc4cc(C(F)(F)F)ccc4F)cn3)ccc2[nH]1.Cl.Cl [GW681170] | 22
